The campaign covered roughly 53,000 sequences. About 3,200 (6%) were called active. The sample holds actives, similar sequences and a random draw of the others, so the mix is not that of the screen. No stated cut-off is given here; in the data, active = GI50 up to about 1.1 µM and inactive = higher. Results with a measured potency or affinity are listed apart.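 Cells were grown in 96-well plates and exposed to each compound for 48 hours at five concentrations; endpoints were interpolated linearly between bracketing concentrations, or set to the highest concentration if not reached. GI50 is the concentration that inhibits growth by half.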

This is an account of results in ChEMBL document CHEMBL1201862, “PubChem BioAssay data set” (2004).

The test system of the test is HCC 2998. Description: NCI tumour cell line growth inhibition, 48 h.
CISPLATIN, CHEMBL11359 displayed a GI50 of 5.4 µM.

“[Bis(aminomethyl)tetramethylenesilane]dichloropaltinum(II), CHEMBL2146205” returned a GI50 of 25.4 µM.

In turn, “[Bis(aminomethyl)dimethylsilane]tetrachloroplatinum(IV), CHEMBL2146190” showed a GI50 of 6.78 µM.

On to “[Bis(aminomethyl)ethylmethylsilane]tetrachloroplatinum(IV), CHEMBL2146192”, for which the GI50 was 2.38 µM.

Consider “[Bis(aminomethyl)tetramethylenesilane]tetrachloropaltinum(IV), CHEMBL2146189”, for which the GI50 came out at 0.682 µM.

Regarding “[Bis(aminomethyl)dimethylsilane]dichloroplatinum (II), CHEMBL2146201”, the GI50 was 10 µM.

In turn, “[Bis(aminomethyl)pentamethylenesilane]tetrachloropaltinum(IV), CHEMBL2146204” registered a GI50 of 0.313 µM.

With “mu-(1,7-nanodiamine-N,N')bis-(cis-aminedichloroplatimum (II)), CHEMBL2146215”, the GI50 turned out to be 24 µM.

For the substance “[Bis(aminomethyl)pentamethylenesilane]dichloropaltinum(II), CHEMBL2146202”, the GI50 was determined as 3.52 µM.
